Screens from PubChem BioAssay.
Tb PGK inh = T. brucei PGK inhibition; PGK/GAPDH coupled, Kinase-Glo luminescence, 60 min; Potency, µM (doses to about 57.5 µM), without a hit: at the top dose activity change, negative = inhibition, hits mostly inhibitors; P07378; AID 602233; 0.043% of 380,000 active; note: potency is the fitted concentration of half-maximal effect; % is set by controls: 0 for no effect and ±100 for the full control effect; nearly all actives have a fitted effect of over 60% in size
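Luminescent ATP detection (Kinase-Glo Plus) follows a 60-minute room-temperature incubation, with wells lacking PGK as controls. Buffer: 100 mM TEA (pH 7.6), 5 mM MgCl2, 0.01% Tween-20. Coupling enzyme GAPDH (100 nM final) supplies unstable 1,3-BPG in-well.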
PI4K2A inh = inhibitors of human PI4K2A; activity change, negative = inhibition, % at 76.9 µM; purified PI4K2A, ADP-Glo luminescence, 1 h; active compounds read low; 0.13% of 420,000 active; in the data active = activity change below about -50%; inconclusive = mostly about -30% to -49%;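 note: -100% = wells without enzyme as full effect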
Target sequence (Q9BTU6 whole entry, looked up): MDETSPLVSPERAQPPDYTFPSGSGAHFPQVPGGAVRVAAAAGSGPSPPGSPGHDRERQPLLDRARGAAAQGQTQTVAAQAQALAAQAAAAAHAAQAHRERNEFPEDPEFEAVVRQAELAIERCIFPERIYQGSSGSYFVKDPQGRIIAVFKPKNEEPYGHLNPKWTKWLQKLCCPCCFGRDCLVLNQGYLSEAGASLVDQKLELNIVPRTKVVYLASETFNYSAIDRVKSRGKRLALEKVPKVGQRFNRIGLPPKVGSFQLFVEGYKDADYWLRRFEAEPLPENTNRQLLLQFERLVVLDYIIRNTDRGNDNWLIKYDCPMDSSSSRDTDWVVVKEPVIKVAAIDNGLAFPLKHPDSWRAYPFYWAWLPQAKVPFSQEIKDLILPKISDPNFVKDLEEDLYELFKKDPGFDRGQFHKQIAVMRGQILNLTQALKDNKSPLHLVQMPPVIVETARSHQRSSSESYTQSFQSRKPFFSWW
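PI4K2A activity was measured by ADP-Glo luminescence: enzyme (4 ug/mL stock) and phosphatidylinositol (1.2 mM stock) in Tris pH 7.5/MgCl2/EGTA/Triton X-100 buffer were reacted with ATP (300 microM stock) for one hour at ambient temperature.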
Pin1 inh = human Pin1 inhibition | Q13526 | Pin1 FP peptide displacement, HiFluor488, 10 min | Potency, µM (top dose mostly 115 µM), for the others: top-dose activity, negative = inhibition, actives largely listed as inhibitors | 0.009% of 390,000 active | AID 504891; active = well fitted inhibition curve with a large enough effect in the polarisation, with a control signal flat, not every such curve was filed as active; inconclusive = small, poorly fitted or top-dose-only effect, or effect the other way, or a change in a side signal; inactive = no such curve, though single readings can be large or run the other way; the % refers to the polarisation; note: potency is the fitted concentration of half-maximal effect; % is set by controls: 0 for no effect and ±100 for the full control effect
Target sequence (Q13526 whole entry, looked up): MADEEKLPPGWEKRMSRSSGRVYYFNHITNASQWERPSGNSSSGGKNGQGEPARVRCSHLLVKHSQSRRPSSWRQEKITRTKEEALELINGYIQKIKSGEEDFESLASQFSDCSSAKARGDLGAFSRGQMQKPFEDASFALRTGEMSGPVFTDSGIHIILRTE
PI5P4K alpha inh = inhibitors of human PI5P4K alpha | PI5P4Kalpha enzyme, ADP-Glo luminescence, 60 min; active compounds read low | max response, % | 1.2% of 330,000 active | AID 652105; active = max response of -50% or lower; inconclusive = between -30% and -50%; inactive = -30% or higher; note: value at the top dose of about 77 µM; % is set by controls: 0 for no effect and ±100 for the full control effect
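Compounds were pin-transferred onto PI5P4Kalpha and substrate in HEPES pH 7.4 buffer with EGTA, CHAPS and 5% DMSO. ATP (5 microM final) started the reaction, which ran 60 minutes at room temperature before ADP-Glo detection.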
Tb PFK inh-1 = inhibitors of T. brucei phosphofructokinase; Potency, µM (series often up to 57.5 µM), for inactives: at the highest dose activity, negative = inhibition, most hits filed as inhibitors; T. brucei PFK, ADP-Glo luminescence; 0.17% of 330,000 active; AID 485367;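 note: potency is the fitted concentration of half-maximal effect; 0% = uninhibited 1x PFK enzyme wells and -100% = no-enzyme wells; nearly all actives have a fitted effect of over 60% in size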
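Compounds were pin-transferred as a titration series up to 57 uM into substrate buffer (0.5 mM F6P, 0.1 mM ATP, pH 8.0), then 1.25 nM PFK was added and reactions ran 45 min before ADP-Glo detection.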
TbPFK ATP = inhibits T. brucei PFK measured by ATP depletion. shares compounds with Tb PFK inh-1. Tb PFK enzyme, ATP depletion, Kinase-Glo Plus luminescence. Potency, µM (top dose mostly 57.5 µM), for the others: top-dose inhibition. 47% of 1,100 active. AID 504636; calls by dose curve; note: potency is the fitted concentration of half-maximal effect; nearly all actives have a fitted effect of over 60% in size
Tb PFK inh-2 = T. brucei PFK enzyme inhibition, hit validation; shares compounds with Tb PFK inh-1; purified T. brucei PFK, ADP-Glo luminescence, 45 min; Potency, µM (doses to about 57.5 µM), without a hit: at the top dose activity change, negative = inhibition, usual class: inhibitors; 41% of 1,100 active; AID 504637;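 note: potency is the fitted concentration of half-maximal effect; plate controls were full PFK enzyme control for no effect and no enzyme control for full effect; nearly all actives have a fitted effect of over 60% in size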
* = called active by the depositor; i = inactive; u = inconclusive; x = not tested or not shown. The entries come from a sample that favours hits as a whole. Unless noted, calls come from the whole dose curve; as a rule, active = well fitted curve in the direction sought with a large enough effect; inconclusive = small, poorly fitted or top-dose-only effect, or another doubt; inactive = no such curve, though single readings can be large; an effect the other way counts as inactive or inconclusive.

SMILES	Tb PGK inh	PI4K2A inh	Pin1 inh	PI5P4K alpha inh	Tb PFK inh-1	TbPFK ATP	Tb PFK inh-2
C=CCN1CCc2cccc3c2[C@H]1Cc1ccc(O)c(O)c1-3	-6%	-4	-5%	-11	u	6µM*	6µM*
Nc1cccc(SC2CC(=O)N(c3ccc(Cl)cc3C(=O)c3ccccc3)C2=O)c1 (configuration not stated)	-5%	-3	x	2	x	x	x
Cc1ccc(S(=O)(=O)N2CCCCC2)cc1NC(=O)CN1CC=C(c2ccccc2)CC1	-9%	-4	u	9	-1%	x	x
Cc1ccc(S(=O)(=O)N2CCOCC2)cc1C(=O)OCC(=O)Nc1ccc2[nH]c(=O)[nH]c2c1	i	-7	u	8	u	u	u
Fc1cccc(NCc2cn3ccccc3n2)c1	1%	1	2%	x	12µM*	u	-17%
CCC(=O)N1CC(=O)Nc2ccc(F)cc2C1c1ccc(F)cc1 (configuration not stated)	6%	6	0%	16	-2%	x	x
O=C1NC(=O)N(c2ccccc2)C(=O)/C1=C/c1coc2ccc(O)cc2c1=O	-5%	u	-1%	-66*	-11%	x	x
COc1ccc(Cl)cc1C(=O)NNC(=O)COC(=O)CCN=C1NS(=O)(=O)c2ccccc21	-2%	3	6%	-6	u	-28%	u
CCOC(=O)c1cn(Cc2cccc(Cl)c2)nn1	7%	-3	-3%	2	u	27µM*	u
O=C1CN=C(c2ccc[nH]2)c2cc(Cl)ccc2N1	-6%	-4	-2%	1	-5%	x	x
Nc1c(C(=O)Nc2ccc(Cl)cc2)sc2nc3c(cc12)N1CCC3CC1	-5%	-6	5%	x	x	x	x
NS(=O)(=O)c1cc(C(=O)OCC(=O)Nc2ccc3[nH]c(=O)[nH]c3c2)ccc1Cl	0%	14	4%	-5	u	x	x
Clc1ccc(CN2C3=NCCN3c3ccccc32)cc1	2%	4	2%	0	24µM*	21µM*	27µM*
Cc1cccc(-n2c(CN3C(=O)c4ccccc4C3=O)nc3ccccc3c2=O)n1	i	6	2%	-3	x	x	x
COC(=O)C1=C(c2cccc3c2S(=O)(=O)c2ccccc2-3)C[C@@H]2CC[C@H]1N2C(=O)N1CCc2cc(OC)c(OC)cc2C1	-1%	1	5%	0	-1%	x	x
C#CC1(O)CCC2C3CCC4=CC(=O)CCC4=C3C=CC21C (configuration not stated)	2%	7	-5%	-1	x	x	x
COc1ccc(NC(=O)CN2C(=O)S/C(=C/c3cccn3-c3ccc(C(=O)O)cc3)C2=O)cc1	x	x	x	x	9.5µM*	19µM*	u
CCCN1C(=O)S/C(=C/c2ccc(N3CCOCC3)o2)C1=O	2%	-4	u	-12	u	7%	-4%
C=C(C)C(=O)Nc1cccc(C2=NOC3(C2)C[C@@H](C(N)=O)N(C(=O)CCCCC)C3)c1 (some centres not stated)	u	-11	x	u	2.7µM*	0.15µM*	0.24µM*
C=CCn1c(O)c(C(CC)=Nc2ccc(NC(C)=O)cc2)c(=O)[nH]c1=O	i	-1	2%	-1	1%	x	x
Cc1cc(OC(F)F)ccc1NC(=O)Nc1ccc([N+](=O)[O-])cc1	i	-5	7%	8	u	u	u
Cc1[nH]c2ccc(OC(F)(F)F)cc2c1CCNCc1ccc(Cl)cc1	-7%	4	-5%	17	2%	x	x
CN(C)C1(CNC(=O)c2ccc(NS(=O)(=O)c3ccc(Cl)c(Cl)c3)cc2)CCCCC1	-5%	-1	u	-3	-1%	x	x
Cc1[nH]c2ccccc2c1CN1CCCCC1	-8%	2	-9%	-7	x	x	x
O=C(Nc1ccc2ccccc2c1)c1ccccc1O	-13%	-9	-5%	25	u	-33%	u
SMILES	Tb PGK inh	PI4K2A inh	Pin1 inh	PI5P4K alpha inh	Tb PFK inh-1	TbPFK ATP	Tb PFK inh-2
Clc1ccc(C[n+]2cc(-c3ccccc3)n3c2CCC3)cc1Cl	4%	3	-6%	-5	u	6.7µM*	11µM*
O=C(O)COc1ccc(Cl)cc1Cl	i	-4	-11%	-8	x	x	x
COc1ccc(Cn2c(N)c(C(=O)NCc3ccco3)c3nc4ccccc4nc32)cc1	-8%	6	81%	-7	-16%	x	x
Cc1ccc(/C=C2\C(=O)NC(=O)N(CC3CCCO3)C2=O)s1 (configuration not stated)	-6%	93	4%	u	-29%	x	x
CC(C)C(C(=O)O)N1C(=O)/C(=C/C=C/c2ccco2)SC1=S (configuration not stated)	8.9µM*	-30	u	-94*	u	8.5µM*	21µM*
CC(C)c1c(Cl)c(O)c(-c2ccccc2)c(=O)n1-c1ccc(F)cc1	-4%	-9	-1%	4	u	u	u
O=C(Nc1cccc(-c2nnn(CC(=O)N3CCc4ccccc4C3)n2)c1)C1CCC1	-5%	-2	18%	x	24µM*	13µM*	u
CC[N+](CC)(CC)CCCOC(=O)C(O)(c1ccccc1)C1CCCCC1 (configuration not stated)	-10%	4	-6%	1	-1%	x	x
Clc1cccc(CN2C3=NCCCN3c3ccccc32)c1	10%	-1	-3%	5	u	u	u
NC(=O)CI	x	-54*	x	x	x	x	x
O=C(c1cc2cc([N+](=O)[O-])ccc2oc1=O)n1cccn1	-12%	-8	-25%	-9	u	-1%	19%
COC(=O)C1=C(c2ccccc2OCc2ccccc2)C[C@@H]2CC[C@H]1N2C(=O)NCc1ccc(N(C)C)cc1	i	0	4%	11	2%	x	x
COc1cc(CC(=O)Nc2nc(-c3ccccc3)c(C(C)=O)s2)cc(OC)c1OC	i	-3	2%	2	u	u	u
O=C(CNC(=O)c1ccccc1Cl)Nc1ccc(Br)cc1C(=O)c1ccccc1	i	-3	6%	8	-8%	x	x
CSc1ccc(C(c2c(C)[nH][nH]c2=O)c2c(C)[nH][nH]c2=O)cc1	-9%	-12	-6%	-4	15µM*	u	u
O=C(COC(=O)Cc1ccc(Cl)c(Cl)c1)Nc1ccc2[nH]c(=O)[nH]c2c1	-8%	2	30%	-1	21µM*	u	13µM*
